Compound activity as filed in PubChem.
CBFb-RUNX1 inh = qHTS Assay for Compounds Blocking the Interaction Between CBF-beta and RUNX1 for the Treatment of Acute Myeloid Leukemia; 230,000 tested, under 10 active; Potency, µM (series often up to 59.8 µM), most hits filed as inhibitors; Runt-related transcription factor 1 (Homo sapiens) + Core-binding factor subunit beta …; AID 1477, 2009; AlphaScreen CBFb-His/RUNX1-biotin binding, biochemical
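Bead-based AlphaScreen assay; binding partners His-tagged CBF-beta and biotinylated RUNX1 at 30 nM each. Compound exposure 15 min after a 20-min protein preincubation; bead step 90 min; all steps at room temperature.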
LMNA splice mod = qHTS Assay for Modulators of Lamin A Splicing; HeLa LMNA splicing GFP/RFP minigene ratio, 48 h; Potency, µM (titrated, usually from 46.1 µM), usual class: inhibitors; 200,000 tested, 0.01% active; AID 1487, 2009; active = well fitted inhibition curve with a large enough effect in the signal ratio, with a control signal flat, not every such curve was filed as active; inconclusive = small, poorly fitted or top-dose-only effect, or effect the other way, or a change in a side signal; the % refers to the signal ratio
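S3 HeLa cells stably expressing lamin A-EGFP splicing minigene plus DsRed2, 600 cells/well, 48 h compound exposure at 37C. Laser-scanning cytometry; analysed as GFP (500-530 nm)/RFP (575-640 nm) total intensity ratio; 0.5% DMSO vehicle.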
HTT ATP protect = qHTS Multiplex Assay to Identify Dual Action Probes in a Cell Model of Huntington: Cytoprotection (ATP). PC12 HTT-Q103 induced, cytoprotection, ATP luminescence, 40 h. Potency, µM (doses to about 56.4 µM), actives largely listed as activators. 230,000 tested, 0.14% active; note: nearly all actives have a fitted effect of over 45% in size
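ATP quantification (ATPlite) reports survival of PC12 cells in which tebufenozide, 100 nM final, switches on Htt exon 1 with 103 glutamines linked to GFP; compounds are titrated.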
HTT aggregate = qHTS Multiplex Assay to Identify Dual Action Probes in a Cell Model of Huntington: Aggregate Formation (GFP); PC12 HttQ103-GFP aggregates, Acumen cytometry, 40 h; Potency, µM (doses to about 46.1 µM), usual class: inhibitors; 220,000 tested, 1.1% active; note: nearly all actives have a fitted effect of over 60% in size
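PC12/HTTQ103-GFP, ecdysone-inducible; teb 100 nM; cpd qHTS titration; GFP aggregates read on laser cytometer, Ex 488/Em 500-530 nm.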
NPSR antag = qHTS Assay for Antagonists of the Neuropeptide S Receptor: cAMP Signal Transduction. Q6W5P4. CHO-NPSR cells, cAMP TR-FRET, antagonist mode. Potency, µM (series often up to 38.3 µM), usual class: inhibitors. 220,000 tested, 1% active. AID 1461, 2008; note: nearly all actives have a fitted effect of over 50% in size
MBNL1 CUG block = qHTS Assay for Inhibitors of MBNL1-poly(CUG) RNA binding; Muscleblind-like protein 1 (Homo sapiens), Q9NR56; 280,000 tested, 0.036% active; Potency, µM (titrated, usually from 57.5 µM), most hits filed as inhibitors; TR-FRET MBNL1-His/biotin-(CUG)12 binding, 665/545 ratio; AID 2675, 2010; active = well fitted inhibition curve with a large enough effect in the signal ratio, with a control signal flat, not every such curve was filed as active; inconclusive = small, poorly fitted or top-dose-only effect, or effect the other way, or a change in a side signal; inactive = no such curve, though single readings can be large or run the other way; the % refers to the signal ratio
Target sequence (Q9NR56 whole entry, looked up): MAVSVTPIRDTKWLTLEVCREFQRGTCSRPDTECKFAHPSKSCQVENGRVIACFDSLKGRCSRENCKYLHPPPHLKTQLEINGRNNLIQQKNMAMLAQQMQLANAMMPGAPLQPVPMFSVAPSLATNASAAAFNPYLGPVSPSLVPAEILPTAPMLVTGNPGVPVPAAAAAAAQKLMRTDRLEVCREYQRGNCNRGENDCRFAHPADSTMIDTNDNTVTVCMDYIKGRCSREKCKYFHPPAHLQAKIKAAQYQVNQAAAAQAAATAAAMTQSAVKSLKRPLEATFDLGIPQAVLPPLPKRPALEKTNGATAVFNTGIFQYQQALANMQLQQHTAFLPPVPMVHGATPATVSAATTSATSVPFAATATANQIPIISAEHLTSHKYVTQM
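Compounds (final 92 nM to 58 uM) are added to His-tagged MBNL1 and biotin-(CUG)12, then terbium anti-His antibody and streptavidin-XL665 (5 nM final). After 60 min at room temperature, the 665/545 nm ratio is read.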
Numbers stand for hits; n = inactive; u = inconclusive; x = no result given; [ ] = another dose, or the depositor's remark. Hits are enriched below; roughly 1.1% of the tested compounds scored in any of these assays. Unless noted, calls come from the whole dose curve; as a rule, active = well fitted curve in the direction sought with a large enough effect; inconclusive = small, poorly fitted or top-dose-only effect, or another doubt; inactive = no such curve, though single readings can be large; an effect the other way counts as inactive or inconclusive.

SMILES	CBFb-RUNX1 inh	LMNA splice mod	HTT ATP protect	HTT aggregate	NPSR antag	MBNL1 CUG block
O=C(O)[C@@H]1[C@@H](C(=O)Nc2ncccn2)[C@@H]2C=C[C@@H]1O2	x	x	n[10 µM]	x	x	x
Cc1noc2ncnc(Sc3ccccc3Cl)c12	n	n	n	5µM	n	n
Nc1c(S(=O)(=O)c2ccccc2)c2nc3ccccc3nc2n1Cc1ccco1	n	u	n	n	n	n
COc1cccc(/C=N/NC(=O)CN2CC(c3ccccc3)CC2=O)c1O (configuration not stated)	n	u	x	3.5µM	n	n
COc1ccc(-c2nc3c(c(=O)[nH]c(=O)n3Cc3ccccc3)n2CCO)cc1	x	x	x	x	x	n
CCCCC(C)n1[nH]c(=O)c2c(C)cc(C)nc21 (configuration not stated)	n	x	n[10 µM]	n[9.22 µM]	n	n
Cc1cc(N2C(=O)C(O)=C(C(=O)c3cc4ccccc4o3)C2c2cccs2)no1 (configuration not stated)	x	x	x	x	x	n
Nc1cc(C(=O)O)c(N)c2c1C(=O)c1ccccc1C2=O	x	x	n[10 µM]	n[9.22 µM]	3.2µM	u
c1ccc(-c2nc(NCc3ccco3)c3ccccc3n2)nc1	u	u	n	18µM	n	n
COc1ccc(N=c2cc(-c3ccc(OC)cc3)oc3ccccc23)cc1	u	u	n[10 µM]	n	n	n
NNC(=O)c1ccc(N2CCc3ccccc32)c([N+](=O)[O-])c1	u	n	n[10 µM]	n	n	u
CCCCCCCCCCCC[n+]1ccc2ccccc2c1	x	x	n	7.08µM	x	x
CC(O)[C@@H](O)[C@H]1CNc2nc(N)[nH]c(=O)c2N1 (some centres not stated)	n	u	x	x	u	u
Cc1nnc(-c2ccccc2)c(=O)n1/N=C/c1c(O)ccc2ccccc12	u	u	n	3.2µM	n	n
COc1ccc2c(c1)OC/C(=C\c1ccc(OC)c(O)c1)C2=O	n	x	6.3µM	x	x	x
Cn1cccc1/C=C1\CC(C(C)(C)C)C/C(=C\c2cccn2C)C1=O (configuration not stated)	n	n	n	n	10µM	n
Clc1ccc(-c2cn3ccccc3n2)cc1	x	x	x	x	x	n
COC(=O)C1C(=O)c2c([nH]c(C(=O)OCC3CCCO3)c2C)CC1C (configuration not stated)	n	n	n	n	13µM	n
Cc1ccc(-c2cc(C(F)F)n3ncc(C(=O)Nc4c(C)nn(Cc5ccccc5Cl)c4C)c3n2)cc1	n	n	n	u	4µM	n
O=C1/C(=C/c2ccc([N+](=O)[O-])cc2)C=C(c2ccccc2)N1c1ccccc1	n	n	n	n	n	n
COc1ccc(C(=NNc2ccccc2C(=O)O)c2ccc(OC)cc2)cc1	n	u	x	n	7.9µM	u
CC(C)(C)OC(=O)NCCCC[C@H](NC(=O)c1nc[nH]c1C(=O)NC1CCN(C(=O)OC(C)(C)C)CC1)C(=O)OC(C)(C)C	n	x	n[10 µM]	n[9.22 µM]	10µM	n
N#Cc1ccccc1OC[C@H](O)CNCCNC(=O)Nc1ccccc1	n	x	31.6µM	x	x	x
CC1CCc2c(sc3ncnc(NCCN4CCOCC4)c23)C1 (configuration not stated)	n	x	n[10 µM]	n[9.22 µM]	n	n
CC(=O)N(C1=C(N2CCOCC2)C(=O)c2ccccc2C1=O)c1ccc(C(=O)O)cc1	n	x	n[10 µM]	n[9.22 µM]	n[7.67 µM]	x
CCOc1ccc(N=c2cc(-c3ccc(OC)cc3)oc3ccccc23)cc1	u	u	n[10 µM]	3.2µM	n	n
CCOC(=O)c1c(-c2ccc(Cl)cc2)csc1NC(=O)CNCc1ccco1	n	x	n[10 µM]	n[9.22 µM]	10µM	n
COc1ccc(O)c(/C=N/NC(=O)CSc2nnc(C)n2-c2ccccc2)c1	n	u	n	7.9µM	n	n
CC(C)(C)C(=O)NC(=S)NNC(=O)c1ccc(-c2ccccc2)cc1	u	u	u	8.9µM	n	n
